According to PubChem BioAssay:
Where “and” joins values, the source holds several entries; their conditions need not be identical. Identical values can stand only once. Calls of active or inactive are those of the source.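 Rule for the calls, unless noted: active = normalized viability below 100% at a tested concentration; inactive = the rest.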

Experiments:
[1] = hESC survival regulators, cell-based (AID 493140; call rule not given here;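 note: cells exposed to compounds for four days before counting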); conditions: human embryonic stem cell survival screen; stronger effect = higher value
[2] = stimulators of insulin release from INS-1E, primary screen, cell-based, 5 mM glucose, NPC library (AID 1117329;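 active = compound raises insulin release from rat beta cells at 5 mM glucose, no numeric limit stated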); conditions: rat INS-1E insulin secretion, at 10 µM, stronger effect = higher value
[3] = growth inhibition of GSK3B-pretreated HCT116 cells – cell-based, CellTiter-Glo, 0.2 to 20 µM (AID 1117336;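 active = compounds lowering colon cancer cell viability after pretreatment blocking the GSK3B kinase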); conditions: HCT116 viability after GSK3B inhibitor, at 20 µM, stronger effect = higher value
[4] = inhibition of endothelial tube formation, primary screen, imaging, VEGF stimulated, CD31 staining, tube area, NPC library (AID 1117340;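 active = compound that reduces growth-factor-driven endothelial tube area in a mixed cell culture, no cutoff stated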); conditions: VEGF-stimulated ADSC/ECFC co-culture, at 10 µM, stronger effect = higher value
[5] = glucagon-like peptide 1 release enhancers, primary assay, NCI-H716 cell line, NPC library (AID 1117341;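 active = compound raises GLP1 secretion from the human gut endocrine cells, with no numeric limit stated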); conditions: NCI-H716 cells, at 10 µM, stronger effect = higher value
[6] = HCT116 colon cancer cell growth inhibition, primary screen, CellTiter-Glo luminescence, NPC library (AID 1117342;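 active = compounds that lower survival of HCT116 colon cancer cells in the luminescence readout, no numeric limit stated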); conditions: at 20 µM (top of the series)
[7] = CellTiter-Glo luminescent readout of SW480 viability loss, NPC library primary (AID 1117343;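 active = compounds that lower viability of the colon cancer cells in the luminescence readout, with no numeric limit stated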); conditions: CellTiter-Glo luminescence; at 20 µM (top of the series) unless noted
[8] = decreased DLD-1 cellular survival, CellTiter-Glo luminescent readout, NPC compound collection, primary HTS (AID 1117346;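 active = compounds that lower survival of DLD-1 colon cancer cells in the luminescence readout, no cutoff given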); conditions: DLD-1 viability, CellTiter-Glo luminescence; at 20 µM (top of the series)
[9] = target: 6-phosphogluconate dehydrogenase, decarboxylating (Homo sapiens) (UniProt P52209); test: 6PGD enzyme inhibitors, primary screen, biochemical, human, recombinant enzyme, NADPH absorbance (AID 1159550;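 active = at least 20% inhibition of 6-phosphogluconate dehydrogenase activity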); conditions: recombinant 6PGD, NADPH absorbance 341 nm; at 10 µM; stronger effect = higher value
[10] = differential killing of epithelial or mesenchymal cells, primary screen, imaging, PC-3E GFP, TEM4-18 mCherry, co-culture (AID 1345086;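 active = compounds killing one labelled cell type while sparing the other, by normalised counts and ratio limits, not self-fluorescent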;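 for all read-outs here: cells exposed to compound for 72 h before imaging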;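 for red/green cell ratio (normalised): normalised mesenchymal count divided by normalised epithelial count so high means epithelial killing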); conditions: imaging cell counts, at 1 µM; for red/green cell ratio (normalised): actives lie on both sides, counts scaled to control wells, 1 = unselective
[11] = survival rescue of mitochondrial mutant cells in low glucose, primary screen, MELAS cybrids, Rieske KO mouse fibroblasts, CellTiter-Glo (AID 1508586;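 active = mean z-score across replicates of 1.96 or higher in either the MELAS or the Rieske mutant cell line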;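 note: z relative to plate mean and SD of compound and empty wells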)
[12] = target: NAD(+) hydrolase SARM1 (Homo sapiens) (UniProt Q6SZW1); test: SARM1 TIR NADase inhibitors, cell lysate, NAD-Glo luminescence (AID 1508614;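 active = compound whose remaining NAD level is above about 45 nM, limit read from the data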;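 note: higher remaining NAD means stronger inhibition of SARM1 NADase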); conditions: SAM-TIR HEK293T lysate NADase, at 1 µM, stronger effect = higher value
[13] = target: Mitogen-activated protein kinase 7 (Homo sapiens) (UniProt Q13164); test: ERK5 transactivation activators in reporter cells, primary screen, cell-based, HTS (AID 1508626;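 active = luciferase signal above three times the same-plate solvent-only control wells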;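 note: luciferase driven by Gal4-ERK5 fusion binding five Gal4 sites before minimal TATA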); conditions: HeLa Gal4-ERK5 transactivation, 18 h, at 5 µM, stronger effect = higher value
[14] = viability rescue of complex I mutant cybrids, primary screen, cell-based, galactose medium, ATP luminescence (AID 1645843;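 active = z-score of at least 1.8 in each of two replicates, scored against plate mean and spread of sample wells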;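 note: positive z means more ATP and so rescue of galactose-driven cybrid death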); conditions: complex I mutant cybrid cells, 72 h, stronger effect = higher value
[15] = stimulators of nuclear beta-catenin in C2C12, primary screen, imaging, WNT3A-conditioned medium, mouse C2C12, NPC library (AID 1117326; in the data active = nuclear beta-catenin stimulation mostly above about 4.2%, no sharp cut-off; inactive = mostly below about 10%); conditions: stronger effect = higher value
[16] = ovarian cancer cell viability with rucaparib, profiling panel, oncology-focused library, rucaparib conditional (AID 1508598); conditions: patient-derived ovarian cancer cells, CellTiter-Glo viability, 144 h, stronger effect = lower value
[17] = LFS_MB_P medulloblastoma growth inhibition, cell-based, chromothripsis tumors, cisplatin or BGB combos (AID 1671449; in the data active = inhibition above about 80%;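 note: cells exposed for 96 hours; 0% = vehicle DMSO and 100% = killing by high DMSO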); conditions: LFS_MB_P medulloblastoma cells
[18] = HDN33 neuroblastoma growth inhibition, cell-based, chromothripsis tumors, cisplatin or BGB combos (AID 1671450; in the data active = inhibition above about 80%;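 note: cells exposed to compound for four days; 0% = vehicle DMSO and 100% = cell killing by high DMSO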); conditions: HDN33 neuroblastoma cells, stronger effect = higher value
[19] = ICB984 medulloblastoma cell growth inhibition, synergistic combos for chromothripsis tumors, cisplatin or BGB combos (AID 1671451; call rule not given here;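 note: cells exposed for 96 hours before readout; 0% = vehicle DMSO and 100% = killing by high DMSO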); conditions: ICB984 medulloblastoma cells, drug combinations, stronger effect = higher value
[20] = measured here: epithelial PC-3E GFP cell survival
[21] = measured here: mesenchymal TEM4-18 mCherry cell survival

Chain of NAD(+) hydrolase SARM1 (Homo sapiens) (Q6SZW1 whole entry, looked up, the tested form may be a part): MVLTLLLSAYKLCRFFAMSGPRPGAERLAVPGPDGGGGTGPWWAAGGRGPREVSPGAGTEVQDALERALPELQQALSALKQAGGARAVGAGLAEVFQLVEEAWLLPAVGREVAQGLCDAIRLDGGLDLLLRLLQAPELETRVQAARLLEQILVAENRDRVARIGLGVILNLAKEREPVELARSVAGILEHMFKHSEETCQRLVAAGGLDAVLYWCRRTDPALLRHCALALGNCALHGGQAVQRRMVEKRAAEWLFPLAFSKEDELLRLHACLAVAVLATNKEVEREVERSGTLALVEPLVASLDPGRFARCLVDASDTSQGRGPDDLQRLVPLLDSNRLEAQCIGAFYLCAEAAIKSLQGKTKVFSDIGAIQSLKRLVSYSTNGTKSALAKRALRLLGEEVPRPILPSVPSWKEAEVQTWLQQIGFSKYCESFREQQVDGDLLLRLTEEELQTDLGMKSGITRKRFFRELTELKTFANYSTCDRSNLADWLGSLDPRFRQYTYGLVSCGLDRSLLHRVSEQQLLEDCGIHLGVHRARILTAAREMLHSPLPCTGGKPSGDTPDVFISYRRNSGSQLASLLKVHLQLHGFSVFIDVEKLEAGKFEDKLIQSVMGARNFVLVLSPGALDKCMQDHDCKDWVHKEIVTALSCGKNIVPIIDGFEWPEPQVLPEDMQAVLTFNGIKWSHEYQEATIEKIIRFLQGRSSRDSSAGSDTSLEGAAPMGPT
Chain of Mitogen-activated protein kinase 7 (Homo sapiens) (Q13164 whole entry, looked up, the tested form may be a part): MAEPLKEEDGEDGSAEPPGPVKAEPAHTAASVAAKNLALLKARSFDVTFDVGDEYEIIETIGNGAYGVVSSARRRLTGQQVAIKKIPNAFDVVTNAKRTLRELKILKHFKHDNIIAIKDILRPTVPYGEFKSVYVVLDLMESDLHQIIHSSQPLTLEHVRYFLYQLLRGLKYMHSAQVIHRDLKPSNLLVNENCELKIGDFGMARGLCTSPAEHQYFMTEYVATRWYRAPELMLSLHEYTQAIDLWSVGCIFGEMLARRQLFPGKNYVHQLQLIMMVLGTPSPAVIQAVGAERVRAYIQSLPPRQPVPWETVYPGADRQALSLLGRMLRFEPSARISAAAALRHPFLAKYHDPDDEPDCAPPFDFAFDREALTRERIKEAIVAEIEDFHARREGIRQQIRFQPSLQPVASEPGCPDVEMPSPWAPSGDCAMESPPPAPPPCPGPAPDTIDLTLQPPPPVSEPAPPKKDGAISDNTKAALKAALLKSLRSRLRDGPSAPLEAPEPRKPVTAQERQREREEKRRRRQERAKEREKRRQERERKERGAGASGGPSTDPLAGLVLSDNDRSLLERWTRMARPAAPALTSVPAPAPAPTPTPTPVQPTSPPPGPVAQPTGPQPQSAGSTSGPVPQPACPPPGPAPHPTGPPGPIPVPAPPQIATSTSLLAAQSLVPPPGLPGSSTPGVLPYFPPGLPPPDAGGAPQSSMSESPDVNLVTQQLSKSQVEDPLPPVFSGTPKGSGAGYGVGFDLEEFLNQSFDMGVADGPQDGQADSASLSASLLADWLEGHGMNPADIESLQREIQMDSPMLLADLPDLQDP
Chain of 6-phosphogluconate dehydrogenase, decarboxylating (Homo sapiens) (P52209 whole entry, looked up): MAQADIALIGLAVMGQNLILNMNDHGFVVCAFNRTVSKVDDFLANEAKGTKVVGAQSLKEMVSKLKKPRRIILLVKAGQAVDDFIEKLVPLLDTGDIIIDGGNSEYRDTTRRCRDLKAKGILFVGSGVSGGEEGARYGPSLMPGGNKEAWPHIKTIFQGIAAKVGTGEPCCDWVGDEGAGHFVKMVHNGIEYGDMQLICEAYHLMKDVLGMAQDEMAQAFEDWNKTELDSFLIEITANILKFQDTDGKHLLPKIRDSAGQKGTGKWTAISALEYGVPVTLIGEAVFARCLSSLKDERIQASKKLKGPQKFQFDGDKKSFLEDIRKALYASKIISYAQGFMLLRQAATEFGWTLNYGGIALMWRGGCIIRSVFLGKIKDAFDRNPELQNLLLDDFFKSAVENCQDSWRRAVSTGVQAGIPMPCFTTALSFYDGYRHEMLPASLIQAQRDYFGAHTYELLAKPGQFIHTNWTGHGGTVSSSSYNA

CCCC(=O)Nc1ccc(OCC(O)CNC(C)C)c(C(C)=O)c1 (configuration not stated)
-0.138 and 0.913: z-score ([11]; Rieske KO mouse fibroblast survival, CellTiter-Glo 72 h)
0.93: normalised cell number [10, 21]
inactive: survival [1] 12.1 | insulin secretion stimulation [2] 0.7% | viability decrease [3] -32% | tube area decrease [4] 13.3% | GLP1 secretion stimulation [5] 0.9% | inhibition of viability [6] 2.87% | viability decrease (inhibition) [7] 15.1% | viability decrease (inhibition) [8] -8.8% | inhibition [9] 5.09% | red/green cell ratio (normalised) [10] 0.87 | z-score ([11]; MELAS cybrid survival, CellTiter-Glo 48 h, stronger effect = higher value) -0.162 and 0.587 | remaining NAD [12] 10 nM | luciferase signal [13] 60 AU | z-score [14] 1.51
1.07: normalised cell number [10, 20]

CCCC(CCC)C(=O)O
-29.5% and -2.64%: inhibition ([19]; measured here: 5 uM single agent, at 5 µM)
-2.31% and 15.6%: inhibition ([18]; cisplatin combo, at 5 µM)
-6.05% and -4.21%: inhibition ([17]; measured here: combination with BGB IC20, at 0.005 µM)
-32.2% and 12.9%: inhibition ([17]; measured here: combination with BGB IC40, at 0.05 µM)
-20.1% and 11%: inhibition ([18]; single agent, at 5 µM)
-9.77% and 11.3%: inhibition ([19]; BGB IC20 combo, at 0.005 µM)
0.437% and 10.4%: inhibition ([18]; measured here: with cisplatin IC20 combination, at 0.5 µM)
inactive: nuclear beta-catenin stimulation ([15]; at 10 µM) -1.5% | viability decrease [3] 4.6% | inhibition of viability [6] 20.8% | viability decrease (inhibition) [7] -4.3% | viability decrease (inhibition) [8] 13.5% | inhibition [9] 13.2% | red/green cell ratio (normalised) [10] 1.21 | viability ([16]; at 0.000305 µM, OCI-C5x cells, with rucaparib 10 µM, 100% = cells with rucaparib alone) 125% | viability ([16]; at 0.000305 µM, OCI-C5x cells, without rucaparib) 105% | viability ([16]; at 0.000305 µM, OCI-P5x cells, with rucaparib 20 µM, 100% = cells with rucaparib alone) 129% | viability ([16]; at 0.000305 µM, OCI-P5x cells, without rucaparib) 126% | viability ([16]; at 0.00122 µM, OCI-C5x cells, with rucaparib 10 µM, 100% = cells with rucaparib alone) 125% | viability ([16]; at 0.00122 µM, OCI-C5x cells, without rucaparib) 128% | viability ([16]; at 0.00122 µM, OCI-P5x cells, with rucaparib 20 µM, 100% = cells with rucaparib alone) 124% | viability ([16]; at 0.00122 µM, OCI-P5x cells, without rucaparib) 121% | viability ([16]; at 0.00488 µM, OCI-C5x cells, with rucaparib 10 µM, 100% = cells with rucaparib alone) 113% | viability ([16]; at 0.00488 µM, OCI-C5x cells, without rucaparib) 115% | viability ([16]; at 0.00488 µM, OCI-P5x cells, with rucaparib 20 µM, 100% = cells with rucaparib alone) 122% | viability ([16]; at 0.00488 µM, OCI-P5x cells, without rucaparib) 127% | viability ([16]; at 0.0195 µM, OCI-C5x cells, with rucaparib 10 µM, 100% = cells with rucaparib alone) 119% | viability ([16]; at 0.0195 µM, OCI-C5x cells, without rucaparib) 117% | viability ([16]; at 0.0195 µM, OCI-P5x cells, with rucaparib 20 µM, 100% = cells with rucaparib alone) 123% | viability ([16]; at 0.0195 µM, OCI-P5x cells, without rucaparib) 123% | viability ([16]; at 0.0781 µM, OCI-C5x cells, with rucaparib 10 µM, 100% = cells with rucaparib alone) 111% | viability ([16]; at 0.0781 µM, OCI-C5x cells, without rucaparib) 118% | viability ([16]; at 0.0781 µM, OCI-P5x cells, with rucaparib 20 µM, 100% = cells with rucaparib alone) 121% | viability ([16]; at 0.0781 µM, OCI-P5x cells, without rucaparib) 124% | viability ([16]; at 0.313 µM, OCI-C5x cells, with rucaparib 10 µM, 100% = cells with rucaparib alone) 116% | viability ([16]; at 0.313 µM, OCI-C5x cells, without rucaparib) 115% | viability ([16]; at 0.313 µM, OCI-P5x cells, with rucaparib 20 µM, 100% = cells with rucaparib alone) 118% | viability ([16]; at 0.313 µM, OCI-P5x cells, without rucaparib) 122% | viability ([16]; at 1.25 µM, OCI-C5x cells, with rucaparib 10 µM, 100% = cells with rucaparib alone) 119% | viability ([16]; at 1.25 µM, OCI-C5x cells, without rucaparib) 112% | viability ([16]; at 1.25 µM, OCI-P5x cells, with rucaparib 20 µM, 100% = cells with rucaparib alone) 112% | viability ([16]; at 1.25 µM, OCI-P5x cells, without rucaparib) 128% | viability ([16]; at 5 µM, OCI-C5x cells, with rucaparib 10 µM, 100% = cells with rucaparib alone) 115% | viability ([16]; at 5 µM, OCI-C5x cells, without rucaparib) 116% | viability ([16]; at 5 µM, OCI-P5x cells, with rucaparib 20 µM, 100% = cells with rucaparib alone) 122% | viability ([16]; at 5 µM, OCI-P5x cells, without rucaparib) 112% | remaining NAD [12] 10 nM | luciferase signal [13] 132 AU | z-score [14] 0.57 and 0.76 and 0.71 | inhibition ([17]; at 0.5 µM, stronger effect = higher value) -13.2% and -3.77% | inhibition ([18]; at 0.5 µM) -23.5% and 13.8% | inhibition ([19]; at 0.5 µM) -27.6% and -12.8%
-24.7% and -24.2%: inhibition ([17]; measured here: combination with cisplatin, at 5 µM, stronger effect = higher value)
-30.6% and 8.86%: inhibition ([18]; BGB combo, at 5 µM)
-15.7% and -0.427%: inhibition ([19]; BGB IC40 combo, at 0.05 µM)
-18.9% and -4.04%: inhibition ([19]; cisplatin combo, at 0.05 µM)
-25.9% and 4.77%: inhibition ([19]; cisplatin combo, at 5 µM)
-20.4% and -26.6%: inhibition ([19]; BGB IC40 combo, at 0.005 µM)
-33% and 14.7%: inhibition ([18]; measured here: with BGB IC20 combination, at 0.5 µM)
8.9%: nuclear beta-catenin stimulation ([15]; stimulation, at 2 µM)
-39.1% and -9.89%: inhibition ([17]; measured here: combination with cisplatin, at 0.5 µM, stronger effect = higher value)
-35.6% and -3.79%: inhibition ([19]; cisplatin combo, at 0.5 µM)
0.95: normalised cell number [10, 20]
1.15: normalised cell number [10, 21]
-31.2% and 0.129%: inhibition ([17]; measured here: combination with BGB IC40, at 0.005 µM)
